Source: PubChem (National Center for Advancing Translational Sciences (NCATS))
A549 viability = counter-screen for Nrf2 inhibitors: cytotoxicity in A549 cells; A549 ARE-Fluc cells, CellTiter-Fluor viability, 18-24 h; Potency, µM (doses to about 46 µM), for inactives: at the top dose activity change, negative = cytotoxicity, hits mostly inhibitors; actives 0.16% (n = 390,000); AID 504648; also: % is scaled to controls: 0 for no effect and ±100 for the full control effect
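A549 ARE_Fluc cells in 5% FBS OPTI-MEM were exposed to compounds in concentration-response for 18-24 h at 37 deg C. Viability was read by CellTiter-Fluor fluorescence (Ex 405/Em 525) after 30 min, before the luciferase read.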
Nrf2 ARE act = activators of Nrf2 (ARE) signaling | AREc32 ARE-luciferase reporter (MCF7-derived line), luminescence, 24 h | Potency, µM (doses to about 46.1 µM), without a hit: at the highest dose activation, usual class: activators | actives 0.31% (n = 410,000) | AID 624171; also: % of control where 0% means no effect; nearly all actives have a fitted effect of over 65% in size
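For detection, Steady-Glo was added and plates sat 30 min at RT; before that, AREc32_Fluc cells grown overnight in OPTI-MEM/5% FBS had been treated with 23 nL compound for 24 hr at 37 deg C.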
Nrf2 block = Nrf2 pathway inhibition. A549 ARE-Fluc reporter, luciferase luminescence, 18-24 h. Potency, µM (series often up to 46 µM), for the others: at the highest dose activity change, negative = inhibition, most hits filed as inhibitors. actives 2.1% (n = 360,000). AID 504444; also: % is scaled to controls: 0 for no effect and ±100 for the full control effect; nearly all actives have a fitted effect of over 60% in size
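A549 ARE_Fluc cells, 5000/well, 5% FBS OPTI-MEM; compounds in dose-response, 18-24 h at 37 °C/5% CO2; CellTiter-Fluor viability read (Ex 405/Em 525), then BugLite luciferase luminescence = Nrf2 activity.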
ELG1 DNA repair = blocks ELG1-dependent DNA repair in HEK293T cells | Potency, µM (titrated, usually from 46.1 µM), for the others: top-dose activity change, negative = inhibition, usual class: inhibitors | HEK293T ELG1-luciferase reporter, luminescence, 16 h; DNA damage induced by 5-fluorouridine | AID 504467 | actives 2.3% (n = 330,000); also: % is scaled to controls: 0 for no effect and ±100 for the full control effect; nearly all actives have a fitted effect of over 55% in size
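DMSO vehicle served as the neutral condition. Each well held 2,000 cells given 5-fluorouridine plus compound; after 16 hr at 37 °C/5% CO2, ONE-Glo was added and luciferase measured 30 min later.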
Numbers without * were called inactive; ? = inconclusive; / = no result shown; [ ] = another dose, or the depositor's remark. Most compounds without a hit are left out; they make up all but 3.7% or so of the library. Calls follow the shape of the dose curve; as a rule, active = well fitted curve in the direction sought with a large enough effect; inconclusive = small, poorly fitted or top-dose-only effect, or another doubt; inactive = no such curve, though single readings can be large; an effect the other way counts as inactive or inconclusive. Potency is read from the fitted curve at half-maximal effect.

SMILES	A549 viability	Nrf2 ARE act	Nrf2 block	ELG1 DNA repair
CC(C)Cn1c(-c2ccc(S(=O)(=O)N3CCCC3)cc2)csc1=Nc1ccccc1	4%	1%	16µM*	/
Fc1ccccc1NC(=S)Nc1ccc(Br)cc1	?	0%	23µM*	-6%
COc1cccc(OCc2cc(C(=O)N3CCC(c4ccncc4)CC3)no2)c1	-17%	3%	5.2µM*	?
Cc1cc(C(=O)CSc2nc3ccc(Cl)cc3[nH]2)c(C)n1CC1CCCO1 (stereo not drawn)	-27%	4%	13µM*	23µM*
CCNc1nc2c(c(=O)[nH]c(=O)n2C)n1CC(C)C	3%	0%	-8%	19%
Cc1ccc(NC(=O)O/N=C/c2c(C)nn(C(C)(C)C)c2C)cc1Cl	1%	-3%	0.33µM*	?
COC(=O)C1=C(CN2CCc3ccccc32)NC(=O)NC1c1cc(C)ccc1C (stereo not drawn)	-5%	4%	/	13µM*
COc1ccc(S(=O)(=O)Nc2cccc(-c3ccc(N4CCCC4)nn3)c2)cc1F	-9%	14%	/	/
CCO[C@H]1OC(C(=O)N2CCN(Cc3ccc4c(c3)OCO4)CC2)=C[C@@H](c2ccc3c(c2)OCO3)[C@@H]1CCCO	-9%	2%	-15%	?
Cc1ccc(Nc2nc(N3CCN(C)CC3)nc(N)c2[N+](=O)[O-])cc1C	/	/	/	8.2µM*
COc1ccccc1N1CCN(C(=O)CSc2ncnc3scc(-c4ccccc4)c23)CC1	-3%	2%	18µM*	?
Nc1ccn(Cc2ccc(F)cc2)n1	1%	-1%	-21%	7%
COc1ccc(/C=N/NC(=O)c2cc3cc(OC)c(OC)cc3[nH]2)cc1	0%	2%	21µM*	-28%
CC(C)(CNC(=O)c1ccc(-c2cccc(C(F)(F)F)c2)o1)N1CCOCC1	-9%	2%	18%	-2%
CCN(CC(=O)Nc1ccc2c(c1)OCCO2)C(=O)c1cc(Cl)nc2ccccc12	-2%	-1%	1%	-2%
O=C(Nc1ccc(-c2noc(CCc3ccccc3)n2)cc1)c1cccnc1	-4%	0%	/	23µM*
COc1cccc(/C=C2\Sc3ccc(C(=O)NCc4cccnc4)cc3N(C)C2=O)c1	6%	18%	-10%	?
COC(=O)C1Cc2ccccc2CN1S(=O)(=O)c1ccc(F)cc1 (stereo not drawn)	0%	-1%	-7%	7%
CC1Cc2ccccc2N1C(=O)CSc1nnc(-c2ccccc2Cl)o1 (stereo not drawn)	0%	1.8µM*	-29%	/
CCCCC1(O)CC(C(F)(F)F)=NN1C(=O)COc1ccccc1 (stereo not drawn)	?	0%	16µM*	?
CCn1ccc(C(=O)Nc2ncc(C)s2)n1	1%	2%	?	?
COC(=O)c1ccc2nc(-c3cccc(Br)c3)c(CC3CCCCC3)n2c1	/	8.9µM*	/	/
COc1coc(C(O)CN)cc1=O (stereo not drawn)	6%	-1%	-3%	2%
Cn1c(=O)c2c(nc(Sc3ncccn3)n2Cc2ccc(Cl)cc2)n(C)c1=O	5%	1%	15µM*	16µM*
CCOC(=O)c1cnc2c(OC)cccc2c1N1CCN(c2ccccn2)CC1	-10%	4%	?	?
SMILES	A549 viability	Nrf2 ARE act	Nrf2 block	ELG1 DNA repair
Cc1cc2c(s1)c1cnn(Cc3cc(F)cc(F)c3F)c(=O)c1n2C	-3%	/	0%	/
Cc1cccc(CCn2c(=O)c3ccccc3n(CC(=O)Nc3ccccc3F)c2=O)c1	-4%	-1%	-7%	/
O=C1Nc2ccccc2C12Nc1ccccc1-c1nc3ccccc3n12 (stereo not drawn)	?	3%	/	15µM*
COC(=O)c1ccccc1NC(=O)C1=C(C)C(=O)OC12CCC(C)CC2 (stereo not drawn)	-5%	5%	-19%	/
OCCN1CCN(c2nc(-c3ccccc3)c3cc(Br)ccc3n2)CC1	-5%	6%	3%	?
Cc1c(C(=O)OCCOc2ccccc2)[nH]c2c1C(=O)CC(c1ccccc1Cl)C2 (stereo not drawn)	-17%	-1%	?	/
COc1ccc(Cc2nn3c(-c4ccccc4Br)nnc3s2)cc1	-3%	2%	16µM*	?
Cc1ccc(-c2csc3ncnc(NCCN4CCOCC4)c23)cc1	0%	0%	?	?
